Experimental data published in PubChem BioAssay (NCI).
Values joined by “and” are separate entries in the source; they are usually repeats but may differ in a detail not shown here. Equal entries are not always repeated. About 79,000 compounds went through this panel and 15% of them were active in at least one assay; those are over-represented in the sample as a whole. Active and inactive are the calls of the source. Cut-off read from the data, not from the text of the source: active = growth inhibition above about 70%; inactive = the rest.

Columns and labels:
[1] = NCI Yeast Anticancer Drug Screen. Data for the rad50 strain (AID 155);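 note: 0% = growth of vehicle-only cultures of the same strain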; conditions: S. cerevisiae rad50 strain growth inhibition, stronger effect = higher value; at 50.0 µM unless noted
Summary of the method: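 Compounds were tested on a yeast strain with an engineered DNA damage repair alteration; the reported value is growth inhibition normalised to vehicle treatment.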

[2] = NCI Yeast Anticancer Drug Screen. Data for the mec2-1 strain (AID 157); conditions: S. cerevisiae mec2-1 strain, stronger effect = higher value; at 50.0 µM unless noted
Summary of the method: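 Vehicle-treated cultures served as reference for growth inhibition of compound-exposed mec2-1 yeast.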

[3] = NCI Yeast Anticancer Drug Screen. Data for the sgs1 mgt1 strain (AID 161);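 note: 0% = growth of cultures given vehicle only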; conditions: S. cerevisiae sgs1 mgt1 strain, stronger effect = higher value; at 50.0 µM unless noted
Summary of the method: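 Genetically altered yeast, compound exposure, growth inhibition relative to vehicle.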

[4] = NCI Yeast Anticancer Drug Screen. Data for the cln2 rad14 strain (AID 165);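 note: 0% = growth equal to vehicle treated cultures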; conditions: S. cerevisiae cln2 rad14 strain, stronger effect = higher value; at 50.0 µM unless noted
Summary of the method: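 Each compound was tested on cln2 rad14 yeast. Inhibition of growth was calculated against vehicle-exposed controls.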

[5] = NCI Yeast Anticancer Drug Screen. Data for the bub3 strain (AID 167); conditions: S. cerevisiae bub3 mutant strain, stronger effect = higher value; at 50.0 µM unless noted
Summary of the method: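 Growth of a checkpoint-deficient yeast mutant is measured after compound exposure. Values represent inhibition relative to vehicle.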

[6] = NCI Yeast Anticancer Drug Screen. Data for the mlh1 rad18 strain (AID 175); conditions: S. cerevisiae mlh1 rad18 strain growth inhibition, stronger effect = higher value; at 50.0 µM unless noted
Summary of the method: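 Vehicle-treated cultures served as the reference for growth inhibition in a yeast strain carrying DNA damage repair alterations exposed to each compound.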

Measured: growth inhibition

COC(=O)C(C(=O)C(=O)Nc1ccccc1OC)c1csc(-n2nc(-c3ccccc3)cc2-c2ccccc2)n1 (stereo not drawn)
inactive: [1] 0.65% | [2] -7.85% | [3] -11.2% | [4] 21.4% | [5] 52.1% | [6] 4.95%

O=c1[nH]c2ccc([N+](=O)[O-])cc2nc1/C(=N/Nc1ccccc1)C(O)c1ccco1 (stereo not drawn)
inactive: [1] -4.6% | [2] -9.1% | [3] -12.8% | [4] 6% | [5] -10.6% | [6] 12.9%

CN1CCCC1CCN (stereo not drawn)
inactive: [1] 0.15% | [2] -10.8% | [3] -13.8% | [4] -1% | [5] 3.9% | [6] 6.15%

CN(N)c1nc(N)c(C#N)c(C#N)c1C#N
inactive: [1] -16.8% | [2] -22.5% | [3] -4.9% | [4] 11.7% | [5] -2.65% | [6] 3.9%

C#CCOCC(CCl)OC(=O)Nc1ccccc1 (stereo not drawn)
active: [6] 84.4%
inactive: [1] 14.7% | [2] 47.1% | [3] 11.6% | [4] 11.8% | [5] 14.7%

O=C(CS(=O)(=O)c1ccccc1)c1ccccc1
inactive: [1] -14.4% and 14.6% | [2] -18.9% and 13.1% | [3] -6.05% and 12.6% | [4] 8.75% and 1.5% | [5] 0.55% and 29.9% | [6] -29.9% and 28.3%

C/C(=C/CC1=C(O)c2ccccc2C(=O)C1=O)CO
inactive: [1] 23% | [2] 32.9% | [3] 51.7% | [4] 32.8% | [5] 26% | [6] 33.8%

COc1ccc(/C(=C(/c2ccc(OC)cc2)C2CC2)C2CC2)cc1
inactive: [1] -5.3% | [2] 7.25% | [3] 11% | [4] -14.8% | [5] 5.45% | [6] 10.6%

C/C(CCCCCCCCCCCC/C(C)=N\Nc1ccc([N+](=O)[O-])cc1[N+](=O)[O-])=N/Nc1ccc([N+](=O)[O-])cc1[N+](=O)[O-]
inactive: [1] -15.8% | [2] 5.25% | [3] -3.2% | [4] 27.2% | [5] 2.3% | [6] 31.6%

CCOC(=O)CCN(CCC(=O)OCC)N(C)C
inactive: [1] 2.55% | [2] -6.45% | [3] -4.6% | [4] -8.85% | [5] 5.8% | [6] 2.8%

O=C1[C@H]2ON(c3ccccc3)C(c3ccccc3)[C@H]2C(=O)N1c1ccc(Cc2ccc(N3C(=O)[C@@H]4ON(c5ccccc5)C(c5ccccc5)[C@@H]4C3=O)cc2)cc1 (stereo partly drawn)
inactive: [1] 3.1% | [2] 3.45% | [3] 12.6% | [4] 21.5% | [5] 26.5% | [6] 11.8%

CCO[C@@H]1OC(=O)[C@H]2C(c3ccc(Cl)cc3)=NO[C@@H]12
inactive: [1] -13.4% | [2] -33.7% | [3] 0.05% | [4] 3.6% | [5] 29.8% | [6] -4.9%

Clc1ccc(C2ON=C(c3ccccc3)N2C23CC4CC(CC(C4)C2)C3)cc1Cl (stereo not drawn)
inactive: [1] 5.65% | [2] -17.6% | [3] 2.8% | [4] -20% | [5] -7.9% | [6] -1%

OC12c3ccccc3C1CCCCCCCCCC21OCCCO1 (stereo not drawn)
inactive: [1] -2.65% | [2] -19.8% | [3] -42.6% | [4] 6.4% | [5] -30.4% | [6] -23.6%

CC(O)C1(O)CCCCC1 (stereo not drawn)
inactive: [1] -11.8% | [2] -1.95% | [3] -2.05% | [4] -29.6% | [5] -13.2% | [6] -14.8%

NC1=CN(CCCO)C2=N/C(=C\c3ccccc3)C(=O)N12
inactive: [1] 14.2% | [2] -3.65% | [3] 26.4% | [4] 8.9% | [5] -3.3% | [6] 12.7%

O=S1(=O)OCCOS(=O)(=O)C1C1c2ccccc2-c2ccccc21
inactive: [1] 13.4% | [2] 2.95% | [3] 18.7% | [4] 7.6% | [5] -1.25% | [6] -32.3%

O=C(c1ccccc1)C1CC1C(=O)c1ccccc1 (stereo not drawn)
inactive: [1] -3.55% | [2] -11.8% | [3] -6.1% | [4] -61.5% | [5] 38.3% | [6] -3.45%

CC(/C(=N/O)c1ccccc1)N1C(=O)c2ccccc2C1=O (stereo not drawn)
inactive: [1] -31.1% | [2] -12.9% | [3] -4.5% | [4] -27.1% | [5] -3.95% | [6] 5.7%

O=C(O)c1ccccc1SCCO
inactive: [1] -1.95% | [2] 18% | [3] 25.3% | [4] 47.8% | [5] -22.4% | [6] -3.8%

[O-][N+](CCO)(CCO)c1ncnc2nc[nH]c12
inactive: [1] -2.35% | [2] -12.7% | [3] -0.45% | [4] -8.9% | [5] -63.7% | [6] 18.4%

Cc1ccccc1C=NC12CC3CC(CC(C3)C1)C2
inactive: [1] -24.8% | [2] -18.1% | [3] -22.2% | [4] 7.2% | [5] -8.4% | [6] -25.1%

CC(=O)[CH-]C(=O)c1ccccc1.CC(=O)[CH-]C(=O)c1ccccc1.CC(C)CCCC(C)[C@H]1CCC2[C@@H]3CCC4C[C@@H]([O-])CC[C@]4(C)C3CC[C@@]21C.CC(C)CCCC(C)[C@H]1CCC2[C@@H]3CCC4C[C@@H]([O-])CC[C@]4(C)C3CC[C@@]21C.Cl.[Ti+4] (stereo partly drawn)
inactive: [1] 14.4% | [2] 1.25% | [3] 21.4% | [4] -12.1% | [5] 25.6% | [6] -0.95%

Cc1ccccc1C(=O)c1ccccc1C
inactive: [1] -16.3% | [2] -9.95% | [3] -7.2% | [4] -34% | [5] -1.55% | [6] -9.9%

BrC1CC2CCC1CC2 (stereo not drawn)
inactive: [1] -14.7% | [2] -6.45% | [3] -7.2% | [4] -6.8% | [5] -7.05% | [6] 16.6%

Cc1ccc(C2OC3=C(Nc4ccc([N+](=O)[O-])cc4N3)C2=O)cc1 (stereo not drawn)
inactive: [1] 10.1% | [2] 7.75% | [3] 8.65% | [4] 12.8% | [5] -4.35% | [6] 3.25%

CC1(C)OC(CI)C(COS(C)(=O)=O)O1 (stereo not drawn)
inactive: [1] 3.7% | [2] 3.2% | [3] 3.7% | [4] -25.2% | [5] -11.3% | [6] -2.25%

O=C(O)C(Nc1ccc(Cl)cc1)c1ccccc1 (stereo not drawn)
inactive: [1] 1.7% | [2] 3.25% | [3] 18.9% | [4] 6.5% | [5] 8.1% | [6] -22.6%

O=C(NC(CO)Cc1ccccc1)OCc1ccccc1 (stereo not drawn)
inactive: [1] -4.15% | [2] -5.25% | [3] 0% | [4] 5.45% | [5] 8.1% | [6] -7.65%

COC(=O)c1[nH]nc(-c2ccccc2)c1N
inactive: [1] 11% | [2] 2.95% | [3] -12.8% | [4] -51.8% | [5] 17.4% | [6] 1.9%

N#Cc1c(-c2ccccc2)[nH]c2ccccc2c1=O
inactive: [1] 54.7% | [2] 55.4% | [3] 2.05% | [4] 11.3% | [5] -3.65% | [6] -17.5%

CC1=Nc2ccccc2S/C1=C(/C)NNS(=O)(=O)c1ccc(C)cc1
inactive: [1] 10.1% | [2] -0.05% | [3] 0.25% | [4] -6.3% | [5] 7.75% | [6] 18.1%

OC1C(SCc2ccccc2)OCC2OC3(CCCCC3)OC21 (stereo not drawn)
inactive: [1] -5.1% | [2] -5.7% | [3] -9% | [4] -5.9% | [5] 1.75% | [6] 9.45%

CC(C)Cc1c(C#N)c(C#N)c(N)n1Cc1ccccc1
inactive: [1] 3.05% | [2] 11.4% | [3] -29% | [4] -12% | [5] -22.1% | [6] -36.4%

CC(C)C1CCC2C(CCC3C(C)(C(=O)O)CCCC23C)C1 (stereo not drawn)
inactive: [1] -2.35% | [2] 14.1% | [3] -0.85% | [4] 21% | [5] -12.8% | [6] 25.2%

O=C1CN(C2OC(CO)C(O)C2O)C(=O)NC1=O (stereo not drawn)
inactive: [1] 41.8% | [2] 14.2% | [3] 55.2% | [4] -11.2% | [5] 9.15% | [6] 24.4%

Cc1cc(Cl)ccc1OCC(=O)NCCO
inactive: [1] 33.4% | [2] 19.9% | [3] 13.8% | [4] 10.4% | [5] 2.8% | [6] 12%

CC(=O)CC(=O)Nc1ccc(-c2ccc(NC(=O)CC(C)=O)c(Cl)c2)cc1Cl
inactive: [1] -22.2% | [2] -27.7% | [3] -10.2% | [4] 1.9% | [5] -16.6% | [6] -6.35%
